# Tests used:
# Assay in all cases: PBM binding z-score (relative to random genomic background probes); higher = stronger binding; sequences stand for … in GC…GCGATTGACAGCGTAGAATGAAGG
# [1] = system: FXR:RXRa (NR concentration 270 nM, RXRa partner concentration 90 nM)
# How it was run: (§1)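 Custom Agilent 4×180K protein-binding microarrays carried double-stranded probes. Their 34-nt variable regions held direct-repeat seeds, single-nucleotide variants, half-site ablations and random human genomic background sequences. Arrays were incubated 1 h with ligand-free nuclear receptor dimers in PBS pH 7.4, 2% milk, 0.02% Triton X-100, 1 mM DTT, 0.2 mg/mL BSA and 0.4 mg/ml salmon testes DNA. Antibodies against each partner (one per run) detected binding, and scanned fluorescence was regression-normalized. Binding z-scores use random background probes as reference.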
# [2] = system: LXRa:RXRa (NR concentration 270 nM, RXRa partner concentration 90 nM)
# How it was run: as §1
# [3] = system: LXRa homodimer (NR concentration 270 nM)
# How it was run: as §1
# [4] = system: LXRb:RXRa (NR concentration 270 nM, RXRa partner concentration 90 nM)
# How it was run: as §1
# [5] = system: LXRb homodimer (NR concentration 270 nM)
# How it was run: as §1
# [6] = system: PPARa:RXRa (NR concentration 270 nM, RXRa partner concentration 90 nM)
# How it was run: as §1
# [7] = system: PPARg:RXRa (NR concentration 180 nM, RXRa partner concentration 90 nM)
# How it was run: as §1
# [8] = system: PPARg:RXRa 270nM:90nM, anti-RXR (NR concentration 270 nM, RXRa partner concentration 90 nM)
# How it was run: as §1
# [9] = system: PPARg:RXRa 30nM:10nM, anti-RXR (NR concentration 30 nM, RXRa partner concentration 10 nM)
# How it was run: as §1
# [10] = system: PPARg:RXRa 90nM:30nM, anti-RXR (NR concentration 90 nM, RXRa partner concentration 30 nM)
# How it was run: as §1
Sequence,PBM binding z-score [1],PBM binding z-score [2],PBM binding z-score [3],PBM binding z-score [4],PBM binding z-score [5],PBM binding z-score [6],PBM binding z-score [7],PBM binding z-score [8],PBM binding z-score [9],PBM binding z-score [10]
GGAACGAGGGCAAGTTGACAGCAGAGTTTGATGG,0.854,0.43,-0.472,0.324,-0.45,1.69,1.15,1.35,0.346,0.686
CGAACGAGGGCATGAGTCGATAGCAAATGCCGAT,0.37,0.268,-0.569,-0.0412,-0.951,1.48,1.74,2.28,0.37,1.93
CAAACTAGGGCAAGGTCAAAGTCGGTTTGTGCCA,5.18,4.46,2.44,3.77,0.468,5.56,7.92,6.99,4.88,7.3
TTACCATGGTGAAGGTCGTTGATCCCTCTGTAGA,1.59,1.54,-0.212,1.35,-0.704,1.64,1.06,2.74,1.09,2.44
GGAACGAGGGCAAGGTGATAGCAGAGTTTGATGG,0.873,0.623,-0.0759,0.183,-0.496,1.74,1.76,1.89,0.199,1.19
CTACCTAGGTGAACAAGGTCGTTGATTACTATTC,0.921,0.98,0.31,1.61,-0.219,2.31,1.31,1.36,-0.0446,0.717
GAGACTGGGGCATCAGCAGGTTACCATAACTTAA,0.0727,0.0866,-0.0013,1.28,0.0718,1.73,1.71,1.63,0.0526,0.657
CGTCAAAGTTCAACGTAACGTAACAGAAAGCAGC,6.54,5.59,2.98,3.72,1.38,4.94,4.58,4.97,2.08,3.84
ATCACTAGGTAAGACTCAGTTCAGTGAAGAACGC,0.15,0.00987,0.227,-0.0165,0.239,0.147,0.394,0.383,0.287,0.0779
TCTCGTAGGACACGAAGGTCAGAGCTTTCCAGAG,0.999,0.907,0.334,1.08,-0.838,1.85,0.478,1.91,2.61,2.45
TCGAGTAGGTTAGGGGAATTCAGAATGGCGTCGA,-0.0318,-0.209,-0.147,0.224,-0.435,0.565,0.159,1.02,1.11,1.18
ATCTCTAGGTAACAAATTCAGTGAAAGAGAGGAC,0.723,0.714,0.441,0.288,1.15,0.552,0.558,0.598,0.83,0.732
GCTTGTAGATCAAGGTTAAGAAAGACTAAGCTAA,0.0354,0.884,-0.55,0.55,-0.627,1.56,1.01,2.05,0.29,1.56
TAGCCTAGGTCATTGGGCGAGTATAGTACGCATC,4.55,3.24,0.459,2.06,0.053,3.51,2.65,2.83,0.405,1.8
CCTATCAGGCCAATCTGGGTCACTCAAGGCTTGA,0.68,1.71,-0.155,1.02,0.106,3.29,2.26,2.47,0.43,1.76
CCTACTGGGCCAAGGTCAATGATCAGTCAAAGCA,2.52,2.33,0.441,2.32,-0.518,3.85,4.03,4.33,2.07,3.39
CGTTAAAGTTCAAGGTAACGTAACAGAAAGCAGC,6.06,5.3,2.94,3.2,1.15,4.56,3.3,4.01,1.81,3.27
CGAAATAGGTCATCCAGGACAGTGAATACATTGA,5.99,4.69,1.25,3.8,0.842,5.87,7.32,6.78,4.39,6.21
TCTAGTTGGTCAGGGAGGTCACACACGACGGGTA,3.15,3.3,2.44,3.24,1.66,3.72,2.28,3.13,3.27,3.23
ACCGAAAGGTCGTGAGGTGAGTATACAGAAAGGC,5.42,3.86,-0.204,3.02,0.134,5.29,3.99,4.37,1.42,2.8
CCTACTGGGGCAAAAAGGTCATTGATGCCGATAA,3.82,4.34,2.86,3.92,0.284,4.96,4.68,5.28,2.57,4.43
CTACCAAGATGAACAAGGTCGTTGATTACTATTC,0.828,0.783,0.9,1.49,0.267,1.09,0.228,0.135,-0.0206,0.314
CATCCTAGGTCAGGGCCAGTATAGGAGGAACGTT,2.24,2.03,0.118,1.17,-0.0238,2.75,1.89,2.19,0.615,1.34

# Reference: the supplement of paper PMC6555819
